# Compound activity deposited in PubChem BioAssay by National Center for Advancing Translational Sciences (NCATS).
# NIH3T3 tox: kills NIH 3T3 cells; NIH 3T3 viability, CellTiter-Glo ATP luminescence, 48-72 h; Potency, µM (doses to about 96.7 µM), usual class: inhibitors; actives 4.3% (n = 94,000); AID 1345082; also: nearly all actives have a fitted effect of over 55% in size
#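 Viability of NIH 3T3 cells after 48 or 72 hr compound treatment at 37 °C was assessed by CellTiter-Glo, with luminescence imaged following a 10 min room-temperature step.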
# HEK293 tox: kills HEK 293 cells; HEK 293 viability, ATP luminescence (CellTiter-Glo), 48-72 h; Potency, µM (titrated, usually from 115 µM), hits mostly inhibitors; actives 6.6% (n = 94,000); AID 1345083; also: nearly all actives have a fitted effect of over 60% in size
#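 250 HEK 293 cells/well; compound by pintool; incubated 48 or 72 hr at 37 degree Celsius; CellTiter-Glo added, 10 min RT, luminescence imaged.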
# FLuc inh: Photinus pyralis luciferase inhibition | P08659 | purified P. pyralis luciferase, luminescence, biochemical | Potency, µM (top dose mostly 115 µM), most hits filed as inhibitors | actives 2.5% (n = 76,000) | AID 1347043; also: nearly all actives have a fitted effect of over 65% in size
# Target sequence (P08659 whole entry, looked up): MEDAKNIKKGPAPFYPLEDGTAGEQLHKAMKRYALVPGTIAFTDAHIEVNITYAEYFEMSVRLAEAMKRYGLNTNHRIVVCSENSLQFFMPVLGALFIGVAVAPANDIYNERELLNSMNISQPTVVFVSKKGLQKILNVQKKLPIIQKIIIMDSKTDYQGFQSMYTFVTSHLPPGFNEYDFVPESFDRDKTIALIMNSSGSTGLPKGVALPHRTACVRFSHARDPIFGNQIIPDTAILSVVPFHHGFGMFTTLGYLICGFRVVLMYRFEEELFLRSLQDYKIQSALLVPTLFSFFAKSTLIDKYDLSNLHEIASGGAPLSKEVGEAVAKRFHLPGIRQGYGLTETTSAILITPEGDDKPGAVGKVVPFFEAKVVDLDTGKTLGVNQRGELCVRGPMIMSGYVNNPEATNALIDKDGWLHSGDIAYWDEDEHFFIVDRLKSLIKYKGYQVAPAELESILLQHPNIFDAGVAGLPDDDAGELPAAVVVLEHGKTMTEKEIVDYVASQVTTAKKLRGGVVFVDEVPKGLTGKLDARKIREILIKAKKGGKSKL
#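 Inhibitors were tested against purified firefly luciferase in a biochemical, low-substrate format (both substrates at 10uM) and luminescence measured with a CCD imager.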
# hNpr1 antagonist: human Npr1 receptor antagonism; HEK293 hNpr1 GloSensor cGMP, ANP-stimulated luminescence; Potency, µM (highest dose often 46.3 µM), most hits filed as inhibitors; actives 1.6% (n = 76,000); calls by dose curve; also: nearly all actives have a fitted effect of over 60% in size
#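 HEK293 cells stably expressing human Npr1 and cGMP GloSensor pGS-40F, loaded 2 h with 2% GloSensor reagent, given compound 30 min at room temperature. Luminescence read before and 20 min after 0.1 nM hNppA.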
# Hits are given with their value; i = inactive; ? = inconclusive; nt = not tested or not shown. A selection: hits, their analogues and other compounds. The true share with any hit is near 11%. Unless noted, calls follow the shape of the dose curve; as a rule, active = well fitted curve in the direction sought with a large enough effect; inconclusive = small, poorly fitted or top-dose-only effect, or another doubt; inactive = no such curve, though single readings can be large; an effect the other way counts as inactive or inconclusive.
SMILES,NIH3T3 tox,HEK293 tox,FLuc inh,hNpr1 antagonist
Cc1ccccc1CN1CCc2nc(N3CCN(C)CC3)[nH]c(=O)c2CC1,i,i,i,i
O=C(Nc1ccon1)[C@@H]1C[C@@H](c2ccc(F)cc2)N([S+](=O)([O-])c2ccccc2)C1,?,?,i,i
Cc1ccc(C2Cn3nnc(C(=O)N4CCN(C(=O)c5ccccc5F)CC4)c3CO2)cc1 (centres undefined),i,?,i,?
Cc1noc(C)c1-c1cc2c(cc(C)n2CCN(C)C)c(-c2cccc(O)c2)n1,?,56µM,i,i
O=C1NCCCCCCN(Cc2ccncc2)[C@@H]2CN(S(=O)(=O)c3cccc(F)c3)CC[C@H]12,i,i,i,i
COCC(=O)NC[C@H]1O[C@H](Cc2cc(-c3ccc(F)cc3)on2)CC[C@@H]1O,i,i,i,i
Nc1cccn2nc(-c3ccccc3)nc12,?,i,16µM,i
C[C@@]12CO[C@@H](Cc3ccccc3)O[C@@H]1CC[C@]1(C)[C@@H]2CC[C@@H](O)[C@H]1CC(=O)N1CCCC1,i,i,i,i
COc1ccc(CN2C(=O)COC[C@H]2C(=O)Nc2ccc(OC)c(C(F)(F)F)c2)cc1,?,44.7µM,i,?
COC(=O)N(C)Cc1ccc(-c2ccccc2)cc1,?,?,?,i
Cc1ccc(C(=O)N2CCC3(CC2)CC(c2cccnc2)=NO3)cc1,?,?,i,i
COc1ccccc1-c1cccc(CN2CCCC(C(=O)NCC(F)(F)F)C2)c1 (centres undefined),?,44.7µM,nt,nt
CCn1ccc(C(=O)N2CCC3(CC2)CC(OCC2CC2)CCO3)n1 (centres undefined),i,i,i,i
COc1ccc(CN2Cc3[nH]nc(-c4cccc(OC)c4)c3CC2=O)cc1,?,i,i,i
CN1Cc2ncnc(NCCc3ccccc3)c2CN(C2CCC2)C1=O,?,63µM,i,i
CC(C)c1nc(-c2ccc(OC3CCN(C(=O)C4(c5ccccc5)CC4)C3)cc2)no1 (centres undefined),?,45µM,i,?
CCCCNC(=O)CC(c1cccc(OC)c1)c1c[nH]c2ccccc12 (centres undefined),?,79µM,i,i
CNC(=O)CCn1ncc2cc(OCc3ccccc3-c3ccccc3F)ccc21,79µM,100µM,?,i
CN(C)c1ccc(CN2CCC3(C2)C(=O)N(c2ccccc2)c2ccccc23)cc1 (centres undefined),44.7µM,?,nt,nt
Cc1cc(F)cc(CN2CCc3nc(C(=O)Nc4ccccc4)oc3CC2)c1,25µM,?,22µM,13µM
COC(=O)CNC(=O)C1CCCN(Cc2cccc(-c3ccccc3OC)c2)C1 (centres undefined),?,i,nt,nt
COc1ccc(OC)c(NC(=O)C2CCc3nc(N4CCN(C(C)=O)CC4)sc3C2)c1 (centres undefined),i,?,i,i
CC1(COCC2CC2)COc2ccc(C(=O)Nc3ccc4[nH]ccc4c3)cc2N1 (centres undefined),45µM,?,16µM,?
COc1ccc(C(C)NC(=O)COc2ccc(NC(=O)C3CC3)cn2)cc1 (centres undefined),i,i,i,i
CN(c1ccccc1)c1cc(=O)c2ccnc(N3CCOCC3)c2o1,28.2µM,?,i,i
SMILES,NIH3T3 tox,HEK293 tox,FLuc inh,hNpr1 antagonist
COc1cccc(NC(=O)Nc2cccc(-c3ccc(N4CCOCC4)nn3)c2)c1,?,?,1µM,?
CC1CCCN(C(=O)CN2CCCc3nc(-c4ccccc4)ncc3C2=O)C1 (centres undefined),i,79.4µM,i,i
COC(=O)[C@@H]1Cc2c([nH]c3ccccc23)[C@H]2C[C@H](NCCNC(C)=O)C[C@@H](c3ccc(C(F)(F)F)cc3)N21,28.2µM,20µM,i,i
O=C(c1cccc(-c2ccccn2)c1)N1CCN(C(=O)c2ccccc2F)CC1,i,?,nt,nt
O=C(NCC1Cn2cccc2CN1Cc1cccnc1)c1cccc(F)c1 (centres undefined),i,i,nt,nt
COc1ccc(NC(=O)CN2C(=O)NC3(CCC(C(C)(C)C)CC3)C2=O)c(OC)c1 (centres undefined),?,35µM,i,i
Cc1ncsc1C(=O)N1CCCC(CCc2ccc(F)cc2F)C1 (centres undefined),?,89µM,i,i
Cc1nn(-c2ccccc2)c2c1C(C)N(CC1CN(C(=O)c3ccc(Cl)nc3)C1)C2=O (centres undefined),?,i,nt,nt
CN1CCCN(C(=O)C2CCC2)c2ccccc21,i,i,i,i
CC(C)C[C@@H]1N[C@H](C(=O)NCC2CC2)Cc2cn(Cc3ccncc3)c3cccc1c23,?,35µM,i,i
COc1ccc(-c2ccnc3nc(-c4ccccc4OC)nn23)cc1OC,?,?,i,i
O=C(CCl)N1CCC2(CC1)CC(c1cccc(C(F)(F)F)c1)=NO2,?,79µM,nt,nt
COc1ccc(-c2[nH]nc3ncc(C(=O)NCc4ccc(F)cc4)nc23)c(C)c1,22µM,32µM,i,i
COc1ccc(-c2noc(Nc3cc(OC)cc(OC)c3)n2)cc1,?,?,?,i
O=C(c1ccn[nH]1)N1CC=C(c2cnc3cnc(-c4ccccc4)cn23)CC1,22µM,i,i,i
CC(C)(C)CN1CCOC[C@H]1c1ncc(-c2ccc(Cl)cc2)[nH]1,89µM,79µM,i,i
CNC(=O)c1cc(C)nc2onc(C3CCN(C(C)=O)C3)c12 (centres undefined),i,i,nt,nt
CC(C)(C)CN1CCOC[C@H]1c1ncc(-c2ccc(C(F)(F)F)cc2)[nH]1,79µM,71µM,i,?
CCNC(=O)c1cccnc1OC1CCN(C(=O)c2cc(C)ccc2C)C1 (centres undefined),i,i,i,i
CC1CCc2nn3ccn(CC(=O)Nc4ccc(F)cc4)c(=O)c3c2C1 (centres undefined),i,i,i,i
CCCCOc1ccc(-c2nc(C3CC(=O)N(c4ccc(OC)cc4)C3)no2)cc1 (centres undefined),i,i,i,i
O=C(NC1CCCCC1)N1c2ccccc2CC1c1noc(C2CCOCC2)n1 (centres undefined),i,i,i,i
COc1ccccc1Nc1ccnc(N2CCC(C(=O)NCc3cccc(C(F)(F)F)c3)CC2)n1,32µM,?,nt,nt
COCC(=O)NC1CCC12CCN(Cc1ccccn1)CC2 (centres undefined),i,?,i,i
COc1cccc(CN2C(=O)OC3(CCN(Cc4ccccn4)CC3)C2(C)c2cccnc2)c1 (centres undefined),?,i,i,i
Cc1nn(-c2ccccc2)c2c1C(C)N(CC1CN(C(=O)Nc3ccccc3)C1)C2=O (centres undefined),i,i,nt,nt
COc1ccc(-c2nnc(C[C@@H]3C[C@@H](C(C)C)[C@H](CNCc4ccncc4)C=C3C)o2)cc1,?,25µM,i,?
